# About 1,300 (0.39%) of roughly 330,000 compounds were called active. This excerpt belongs to a sample that is enriched for actives. Values without a mark were called inactive.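 The calls were made as follows: active = percent inhibition above a cutoff equal to the mean of all tested compounds plus 3 SD (cut at about 15% in these data); inactive = the rest.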
# Molecular target: Protein-arginine deiminase type-4 (Homo sapiens) (UniProt Q9UM07)
# Assay: human PAD4 inhibitors, primary screen, biochemical, fluorescence polarization, 1536-well format (AID 485272);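 also: 0% = PAD4 with RCA probe and DMSO and 100% = probe without PAD4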
# Settings: recombinant PAD4, RCA probe fluorescence polarization; at 6.36 µM; hits give high values
# Chain of Protein-arginine deiminase type-4 (Homo sapiens) (Q9UM07 whole entry, looked up): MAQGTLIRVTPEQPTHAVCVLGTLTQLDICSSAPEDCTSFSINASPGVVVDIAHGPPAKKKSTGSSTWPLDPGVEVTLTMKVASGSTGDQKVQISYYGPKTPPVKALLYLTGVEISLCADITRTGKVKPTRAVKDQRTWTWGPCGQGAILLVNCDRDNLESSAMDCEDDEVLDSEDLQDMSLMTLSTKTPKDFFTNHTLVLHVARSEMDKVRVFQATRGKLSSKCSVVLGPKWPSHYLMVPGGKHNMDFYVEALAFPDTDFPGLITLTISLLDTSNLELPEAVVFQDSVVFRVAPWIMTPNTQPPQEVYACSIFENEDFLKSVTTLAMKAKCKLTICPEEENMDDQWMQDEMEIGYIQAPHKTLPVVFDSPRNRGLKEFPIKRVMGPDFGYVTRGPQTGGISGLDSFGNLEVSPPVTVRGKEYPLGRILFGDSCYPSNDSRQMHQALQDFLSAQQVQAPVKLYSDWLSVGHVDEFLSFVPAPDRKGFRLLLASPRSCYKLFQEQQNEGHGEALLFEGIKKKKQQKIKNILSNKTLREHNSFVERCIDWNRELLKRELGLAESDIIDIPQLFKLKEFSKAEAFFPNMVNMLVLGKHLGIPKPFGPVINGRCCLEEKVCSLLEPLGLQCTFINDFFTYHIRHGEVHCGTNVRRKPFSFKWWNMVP
row,SMILES,inhibition
1,COc1ccc(C)cc1Nc1nc(C)nc2c1oc1ccccc12,1.33%
2,C=CCN1C2CCCC1CC(NC(=S)Nc1cccc(OC)c1)C2 (stereo not given),3.98%
3,O=C(NC1CCCCC1)c1ccc(-c2ccc(Cl)cc2)o1,0.31%
4,Clc1ccc(-c2cc(COc3ccccc3)no2)cc1Cl,-0.83%
5,COc1ccc(N(CC(=O)NC2CCCCCCC2)S(=O)(=O)c2c(C)nn(C)c2C)cc1,-21.2%
6,CCOc1ccc(Br)cc1S(=O)(=O)Nc1ccc(C(=O)OC(C)C(=O)N(C)c2ccccc2)cc1 (stereo not given),2.93%
7,Oc1c(C=Nc2cccc3nsnc23)ccc2ccccc12,39.1% (active)
8,CCC(C(=O)OC)n1cnc2scc(-c3ccc(C)cc3)c2c1=O (stereo not given),0.23%
9,O=C(Nc1ccc([N+](=O)[O-])cc1)C1(c2ccccc2)CCOCC1,-2.28%
10,CC(C)C(C)(C#N)NC(=O)CSc1nncn1-c1ccccc1 (stereo not given),-0.3%
11,CCOC(=O)N1CCC(c2cc(=O)n(-c3ccccc3)[nH]2)CC1,55.1% (active)
12,COc1ccc(-c2nc(CS(=O)CC(=O)NCc3ccccn3)c(C)o2)cc1 (stereo not given),30.3% (active)
13,COc1ccc(OC)c(CNC(=O)C2CCCN(c3nc4ccccc4o3)C2)c1 (stereo not given),0.33%
14,CC1(C)N=C(c2ccccn2)C(C)(C)N1O,-1.6%
15,Cc1[nH][nH]c(=O)c1C(c1ccc(-c2ccc(Cl)cc2)o1)c1c(C)[nH][nH]c1=O,20.2% (active)
16,CC(NC(=O)c1cc(=O)[nH]c2ccccc12)c1ccc(F)cc1F (stereo not given),-7%
17,CC(C)CC(=O)N1CCC(O)(CS(=O)(=O)Cc2ccccc2)CC1,-3.05%
18,COCC(C)n1c(C)cc(C(=O)CSc2cc(C)c3ccccc3n2)c1C (stereo not given),-0.49%
19,CC(=O)Oc1cccc(N2C(=O)CC(Nc3ccc(N4CCOCC4)cc3)C2=O)c1 (stereo not given),37.4% (active)
20,COc1ccc2cc(C(=O)NCC3CCCO3)[nH]c2c1 (stereo not given),-4.37%

row,SMILES,inhibition
1,COc1cc(OC)c(C(=O)Nc2ccc(N(C)C)cc2)cc1OC,-1.49%
2,c1ccc2c(c1)OCCOCCOCCO2,0.83%
3,COc1ccc(CCNC(=S)NC(=O)/C=C/c2ccc(C)cc2)cc1OC,0.57%
4,N/C(=N\OC(=O)CC1CCCCC1)c1ccccc1,-1.21%
5,CC(C)C(NC(=O)c1ccc(Cl)cc1)C(=O)O (stereo not given),33.2% (active)
6,CC(C)(C)NC(=O)/C(=C/c1cccnc1)NC(=O)c1ccco1,0.75%
7,Oc1ccc2ccccc2c1N=Nc1nccs1,2.91%
8,O=C(Cn1c2[n+](c3ccc(C(F)(F)F)cc31)CCCCC2)Nc1c(F)cccc1F,-5.07%
9,CS/C(=C\C(=O)c1ccco1)Nc1ccccc1Cl,0.03%
10,COC(=O)c1cc(S(=O)(=O)N2CCN(c3cc(C)ccc3C)CC2)c[nH]1,-1.18%
11,Cc1cc(NS(=O)(=O)c2ccc(NC(=S)NC(=O)c3ccc(F)cc3Cl)cc2)no1,-2.99%
12,CCc1ccc(NC(=O)NC(C)c2ccc3c(c2)OCO3)cc1 (stereo not given),-1.12%
13,CC[N+](C)(CC)CCC[n+]1c(-c2ccccc2)c2cc(N)ccc2c2ccc(N)cc21,62.4% (active)
14,C[C@H](CO)N1C[C@H](C)[C@@H](CN(C)Cc2ccc(-c3ccccc3)cc2)Oc2ccc(NC(=O)Cn3cnnn3)cc2C1=O,-5.03%
15,CC(C)C(=O)NC(=S)Nc1ccccc1F,5.01%
16,Cn1c(Nc2cccc(Cl)c2)nc2ccccc21,22.6% (active)
17,COc1cc(C(F)(F)F)nc2c(Br)c(C(C)(C)C)nn12,-1.55%
18,CCOc1ccc(S(=O)(=O)n2ccnc2)c2ccccc12,3.78%
19,O=S(=O)(Cc1nnnn1-c1ccc(Br)cc1)c1ccc(F)cc1,-0.08%
20,COCCCNC(NC(=O)c1ccc(C)cc1)C(Cl)(Cl)Cl (stereo not given),-2.56%

row,SMILES,inhibition
1,C=CCNC(=O)c1ccccc1NC(=O)c1ccc(Cl)c(S(=O)(=O)Nc2cccc(C)c2C)c1,2.11%
2,Cc1ccc(S(=O)(=O)N(CC(=O)Nc2cccnc2)c2ccc(Br)cc2)cc1,1.31%
3,COC(=O)c1ccc(C)c(NC(=O)Cn2c(C)csc2=O)c1,2.97%
4,CCCCNC(=S)NNC(=O)c1cc(C)on1,-2.6%
5,COC(=O)CCCC1=CC2=CC(=O)C(C)(OC(=O)c3cccs3)C(=O)C2=CN1CC1CC1 (stereo not given),18.5% (active)
6,CCOc1ccc(N2CC(C(=O)NCCN3C(=O)S/C(=C\c4cccnc4)C3=O)CC2=O)cc1 (stereo not given),-4.16%
7,CC(=O)C(C)n1cnc2scc(-c3ccc(C)cc3)c2c1=O (stereo not given),-5.08%
8,Cc1ccc(NC(=O)Nc2ccc3oc(C)nc3c2)cc1,-0.57%
9,Cc1[nH]n(-c2ccc([N+](=O)[O-])cc2)c(=O)c1C=NCCN1CCN(C(=O)c2ccccc2F)CC1,-1.51%
10,CC1(OC(=O)C2CCCC2)C(=O)C=C2C=C(c3ccc(C#N)cc3)OC=C2C1=O (stereo not given),4.94%
11,O=C(NC(=S)Nc1ccc(Cl)cc1Cl)C1CC1,1.69%
12,Cc1nc2ccc(NC(=O)C(F)(F)F)cc2o1,27.5% (active)
13,CCOC(=O)C1CCN(C(=O)CC2C(=O)N(Cc3ccccc3)C(C)c3nc4ccccc4n32)CC1 (stereo not given),-2.42%
14,Cc1cc(C)c2c(Cn3ccnc3)cc(=O)oc2c1,-4.75%
15,CCOc1ccc(NS(=O)(=O)c2ccc(Cl)c(C(=O)N(C)Cc3cccnc3)c2)cc1,6.71%
16,CC(C)CNC(=O)CC(NCC(C)C)C(=O)O (stereo not given),-2.65%
17,CCOC(=O)N1CCC(NC(=O)COc2cc(=O)n(C)c3ccccc23)CC1,3.7%
18,COCCN1C=C2C(=O)C(C)(OC(=O)C3CCCC3)C(=O)C=C2C=C1c1ccsc1 (stereo not given),17.8% (active)
19,Cc1ccc2c(c1)-c1c(ssc1=S)C(C)(C)N2C(=O)CN1C(=O)c2ccccc2C1=O,0.29%
20,Cc1nn(-c2ccccc2)c(C)c1NC(=O)CCl,1.95%

# Reference: PubChem BioAssay AID485272 (The Scripps Research Institute Molecular Screening Center, 2010)
